In PubChem BioAssay (EPA / NIEHS) one finds outcome and AC50 data, which are given here for 7 compounds.

Structures are written as SMILES. Active and inactive are the calls of the source. How the source made its calls: active means hit-call score of the fitted dose curve at least 0.9, where 1 is the maximum; inactive means score below 0.9.

Experiment [1] is described as follows: ATG_CRE_CIS: Attagene CIS-FACTORIAL HepG2 Assay for human cAMP Responsive Element (CRE) binding protein 3 (AID 2282926). The note with it: HepG2 CRE cis-reporter, Attagene multiplexed mRNA; actives raise or lower the signal. Summed up:
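Assay format: transient reporter transfection of HepG2, 24 h treatment, total RNA isolation with DNase I step. Reporter abundance read by fluorescence after PCR and capillary separation; DMSO-normalised gain or loss fitting.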

The target of experiment [2] is CCAAT/enhancer-binding protein beta (Homo sapiens) (UniProt P17676). Briefly: ATG_C_EBP_CIS: Attagene CIS-FACTORIAL HepG2 Assay for human CCAAT/Enhancer Binding Protein (C/EBP) beta (AID 2282927). The note with it: HepG2 Attagene cis-factorial transcription factor reporter; actives raise or lower the signal. In outline:
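Endogenous C/EBPb-driven reporter transcripts measured in transfected human HepG2 cells at 24 h via RT-PCR and capillary electrophoresis of labelled fragments. Activity fitted in both directions relative to DMSO baseline.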

A short description of experiment [3]: ATG_CMV_CIS: Attagene CIS-FACTORIAL HepG2 Assay for human CMV (Internal Marker) (AID 2282928).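 Further: endpoint acts as a background internal control marker rather than a target.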 Conditions: HepG2 CMV promoter reporter, transcription factor profiling; actives raise or lower the signal. Summed up:
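24 h chemical treatment, HepG2 with transient multi-reporter transfection; RNA → oligo(dT) RT → PCR → 6-FAM extension → HpaI digest → CE fluorescence. Bidirectional fit, DMSO negative control.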

The nature of experiment [4]: ATG_DR4_LXR_CIS: Attagene CIS-FACTORIAL HepG2 Assay for human Liver X Receptor (LXR), DR4 submotif (AID 2282929). Conditions: HepG2 Attagene DR4 cis-reporter, mRNA transcription; actives raise or lower the signal. Summed up:
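HepG2 cells transiently transfected with cis-promoter-driven multiplexed reporter units (DR4 element) were dosed for 24 h. Reporter mRNA was quantified by RT-PCR, fluorescent primer extension, HpaI digestion and capillary electrophoresis; bidirectional fitting versus DMSO baseline.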

In experiment [5] the target is Aryl hydrocarbon receptor (Homo sapiens) (UniProt P35869). Briefly: ATG_Ahr_CIS: Attagene CIS-FACTORIAL HepG2 Assay for human Aryl Hydrocarbon Receptor (Ahr) (AID 2282930). The note with it: HepG2 AhR cis-factorial reporter transcription; actives raise or lower the signal. In outline:
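Reporter mRNA levels, quantified by RT-PCR and fluorescent capillary electrophoresis, reflect endogenous AhR transcriptional activity in HepG2 cells carrying transfected cis-promoter reporter constructs. Readout at 24 h post-dose; gain or loss fitted against DMSO baseline.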

Experiment [6] in a line: ATG_AP_1_CIS: Attagene CIS-FACTORIAL HepG2 Assay for human Activator Protein 1 (AP-1) (AID 2282931). Conditions: HepG2 Attagene cis-factorial AP-1 reporter mRNA; actives raise or lower the signal. In outline: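 HepG2 cells transiently transfected with cis-element-driven multiplex reporter units; 24 h compound exposure. Reporter mRNA quantified by RT-PCR, FAM-labelled fragments resolved by capillary electrophoresis; bidirectional fit versus DMSO baseline.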

Experiment [7] is described as follows: ATG_BRE_CIS: Attagene CIS-FACTORIAL HepG2 Assay for human Bone Morphogenetic Protein (BMP) Response Element (BRE) (AID 2282933). The note with it: HepG2 BMP response element reporter, Attagene transcription factor profiling; actives raise or lower the signal. Summed up:
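Read-out: reporter mRNA induction quantified by RT-PCR and capillary electrophoresis after 24 h chemical exposure of transfected HepG2 cells. Endogenous factor activity on the BMP response element; gain or loss fitted against DMSO baseline.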

In experiment [8] the target is Retinoic acid receptor alpha (Homo sapiens) (UniProt P10276). Briefly: ATG_DR5_RAR_CIS: Attagene CIS-FACTORIAL HepG2 Assay for human Retinoic Acid Receptor Alpha (RARE), DR5 submotif (AID 2282934). The note with it: HepG2 Attagene cis-factorial RARE DR5 reporter, mRNA; actives raise or lower the signal. Summed up: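 Reporter transcripts from a DR5-regulated unit, measured via RT-PCR plus capillary electrophoresis, reflect endogenous RAR activity in transiently transfected human HepG2 liver cells. Exposure lasted 24 h; gain or loss of signal scored against DMSO.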
Retinoic acid receptor alpha (Homo sapiens), sequence (P10276 whole entry, looked up): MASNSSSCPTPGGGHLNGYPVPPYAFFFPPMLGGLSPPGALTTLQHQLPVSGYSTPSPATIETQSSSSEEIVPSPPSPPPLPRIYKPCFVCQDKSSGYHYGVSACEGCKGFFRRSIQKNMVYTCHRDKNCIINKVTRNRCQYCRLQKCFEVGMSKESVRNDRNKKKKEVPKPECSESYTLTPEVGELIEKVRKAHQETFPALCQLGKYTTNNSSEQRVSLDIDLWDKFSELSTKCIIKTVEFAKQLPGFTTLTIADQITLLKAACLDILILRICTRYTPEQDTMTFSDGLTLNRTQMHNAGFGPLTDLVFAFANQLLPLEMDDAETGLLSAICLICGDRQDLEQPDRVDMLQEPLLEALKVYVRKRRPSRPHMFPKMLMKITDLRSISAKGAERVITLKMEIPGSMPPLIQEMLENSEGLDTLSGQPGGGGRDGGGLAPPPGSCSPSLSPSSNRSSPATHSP

For experiment [9], the target named is Transcription factor E2F1 (Homo sapiens) (UniProt Q01094). The experiment can be described thus: ATG_E2F_CIS: Attagene CIS-FACTORIAL HepG2 Assay for human E2F Transcription Factor 1 (AID 2282935). The note with it: HepG2 Attagene cis-reporter, E2F reporter RNA transcripts; actives raise or lower the signal. In outline: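 Fluorescent RT-PCR products, digested with HpaI for 2 h at 37 C, are separated by capillary electrophoresis. Source RNA comes from transfected HepG2 cultures treated for 24 h.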
Transcription factor E2F1 (Homo sapiens), sequence (Q01094 whole entry, looked up): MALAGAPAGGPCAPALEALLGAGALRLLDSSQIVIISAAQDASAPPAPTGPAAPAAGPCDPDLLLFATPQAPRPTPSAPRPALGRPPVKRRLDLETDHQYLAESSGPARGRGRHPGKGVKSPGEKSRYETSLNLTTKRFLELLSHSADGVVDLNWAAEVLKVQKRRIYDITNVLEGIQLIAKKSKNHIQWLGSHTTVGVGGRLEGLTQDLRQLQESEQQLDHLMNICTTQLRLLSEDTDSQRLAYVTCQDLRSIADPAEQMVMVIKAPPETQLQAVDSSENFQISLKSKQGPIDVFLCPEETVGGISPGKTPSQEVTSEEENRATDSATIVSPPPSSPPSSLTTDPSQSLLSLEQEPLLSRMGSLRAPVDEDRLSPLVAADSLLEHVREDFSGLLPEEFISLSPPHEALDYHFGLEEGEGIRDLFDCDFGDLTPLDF

Experiment [10] is described as follows: ATG_E_Box_CIS: Attagene CIS-FACTORIAL HepG2 Assay for human Enhancer Box (E-box) (AID 2282936). Conditions: HepG2 E-box cis-reporter transcription, actives raise or lower the signal. In outline: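 Fluorescent reporter fragments separated by capillary electrophoresis gave the signal; mRNA came from HepG2 cells transfected with cis-element reporters and treated 24 h. Curves fitted bidirectionally relative to DMSO controls.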

The nature of experiment [11]: ATG_M_61_CIS: Attagene CIS-FACTORIAL HepG2 Assay for M61 Transcription Factor (Internal Marker) (AID 2282937). Conditions: HepG2 Attagene CIS-FACTORIAL M61 internal marker reporter; actives raise or lower the signal. Summed up: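 HepG2 cells transiently transfected with cis-element-driven multiple reporter transcription units, dosed for 24 h. Reporter mRNA measured by RT-PCR, 6-FAM primer-extension labelling, HpaI digestion and capillary electrophoresis; bidirectional fit versus DMSO baseline.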

Experiment [12] is described as follows: ATG_EGR_CIS: Attagene CIS-FACTORIAL HepG2 Assay for human Early Growth Response 1 (EGR1) (AID 2282938). The note with it: HepG2 Attagene CIS-FACTORIAL EGR reporter mRNA; actives raise or lower the signal. Summed up:
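HepG2 cells transiently transfected with cis-promoter-driven multiplexed reporter transcription units; reporter mRNA measured 24 h after compound dosing by RT-PCR, 6-FAM primer extension, HpaI digestion and capillary electrophoresis. Bidirectional fit versus DMSO baseline.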

Experiment [13] in a line: ATG_M_19_CIS: Attagene CIS-FACTORIAL HepG2 Assay for M19 Transcription Factor (Internal Marker) (AID 2282939). The note with it: HepG2 Attagene CIS-FACTORIAL M19 internal marker reporter; actives raise or lower the signal. In outline:
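Readout: fluorescent reporter-transcript fragments by capillary electrophoresis after RT-PCR. Human HepG2 liver cells carried transfected MRTU constructs reporting endogenous transcription-factor activity; exposure 24 h. Gain or loss of signal fitted relative to DMSO.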

The nature of experiment [14]: ATG_ERE_CIS: Attagene CIS-FACTORIAL HepG2 Assay for Estrogen Response Element (ERE) (AID 2282940). The note with it: HepG2 ERE cis-reporter, Attagene RNA transcript; actives raise or lower the signal. Summed up: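 Readout: reporter mRNA induction by RT-PCR, FAM-labelled primer extension, HpaI digestion and capillary electrophoresis, 24 h after dosing transfected HepG2 cells. Endogenous transcription factors act on cis-element-regulated reporters. Gain or loss fitted against DMSO.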

A short description of experiment [15]: ATG_Ets_CIS: Attagene CIS-FACTORIAL HepG2 Assay for human Erythroblast Transformation Specific (ETS) (AID 2282941). The note with it: HepG2 ETS cis-reporter transcription, actives raise or lower the signal. In outline:
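Cis-regulated reporter mRNA induction in HepG2 (transient transfection), 24 h exposure, RT-PCR plus capillary electrophoresis detection; DMSO serves as negative control and baseline.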

Experiment [16] addresses Hepatocyte nuclear factor 3-beta (Homo sapiens) (UniProt Q9Y261). Briefly: ATG_FoxA2_CIS: Attagene CIS-FACTORIAL HepG2 Assay for human Forkhead box A2 (FOXA2) (AID 2282942). Conditions: HepG2 cis-reporter transcription factor activity, 24 h; actives raise or lower the signal. In outline:
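HepG2 cells transiently transfected with multiple cis-regulated reporter transcription units, dosed for 24 h. Reporter mRNA measured by RT-PCR, 6-FAM labelling, HpaI digestion and capillary electrophoresis; bidirectional fitting against DMSO baseline.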

Experiment [17] is described as follows: ATG_FoxO_CIS: Attagene CIS-FACTORIAL HepG2 Assay for human Forkhead box O (FoxO) (AID 2282943). Conditions: HepG2 Attagene cis-reporter, FoxO element, mRNA; actives raise or lower the signal. In outline: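 Endogenous transcription factor activity read from multiplexed cis-promoter reporter transcripts in transiently transfected HepG2, 24 h after dosing. Reporter RNA measured via RT-PCR plus capillary electrophoresis of FAM-labeled products; gain or loss relative to DMSO.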

Experiment [18] is described as follows: ATG_GATA_CIS: Attagene CIS-FACTORIAL HepG2 Assay for human GATA Binding Protein (AID 2282944). The note with it: HepG2 GATA cis-element reporter, Attagene multiplex mRNA; actives raise or lower the signal. In outline:
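Read-out: fluorescent reporter mRNA fragments resolved by capillary electrophoresis after RT-PCR. Human liver HepG2 cells carried transiently transfected cis-regulated reporter constructs; chemicals incubated 24 h; gain or loss of signal fitted relative to DMSO.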

Experiment [19] can be described thus: ATG_GLI_CIS: Attagene CIS-FACTORIAL HepG2 Assay for human Zinc Finger Protein GLI1 (AID 2282945). Conditions: HepG2, Attagene cis-factorial reporter mRNA, GLI element; actives raise or lower the signal. Summed up: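 Bidirectional curve fits relative to DMSO, using reporter mRNA levels from RT-PCR plus capillary electrophoresis. Cells were HepG2 transiently carrying cis-regulated reporter constructs, harvested 24 h after dosing.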

A short description of experiment [20]: ATG_AP_2_CIS: Attagene CIS-FACTORIAL HepG2 Assay for human Activator Protein 2 (AP-2) (AID 2282932). The note with it: HepG2 AP-2 cis-reporter, Attagene transcription factor profiling; actives raise or lower the signal. In outline: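 Transiently transfected HepG2 cells are exposed to chemical for 24 h. Reporter transcripts are then measured as fluorescence following RT-PCR and capillary separation, and gain- or loss-of-signal is fitted relative to DMSO.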

CCAAT/enhancer-binding protein beta (Homo sapiens), sequence (P17676 whole entry, looked up, the tested form may be a part): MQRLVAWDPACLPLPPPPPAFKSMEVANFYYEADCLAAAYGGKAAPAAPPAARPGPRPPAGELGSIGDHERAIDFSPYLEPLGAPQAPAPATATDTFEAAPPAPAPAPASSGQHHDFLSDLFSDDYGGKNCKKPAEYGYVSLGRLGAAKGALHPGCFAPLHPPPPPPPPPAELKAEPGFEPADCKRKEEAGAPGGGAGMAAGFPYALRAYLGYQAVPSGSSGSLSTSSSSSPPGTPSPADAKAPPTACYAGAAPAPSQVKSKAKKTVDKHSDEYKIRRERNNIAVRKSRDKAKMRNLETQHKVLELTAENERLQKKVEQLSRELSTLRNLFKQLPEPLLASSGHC
Aryl hydrocarbon receptor (Homo sapiens), sequence (P35869 whole entry, looked up): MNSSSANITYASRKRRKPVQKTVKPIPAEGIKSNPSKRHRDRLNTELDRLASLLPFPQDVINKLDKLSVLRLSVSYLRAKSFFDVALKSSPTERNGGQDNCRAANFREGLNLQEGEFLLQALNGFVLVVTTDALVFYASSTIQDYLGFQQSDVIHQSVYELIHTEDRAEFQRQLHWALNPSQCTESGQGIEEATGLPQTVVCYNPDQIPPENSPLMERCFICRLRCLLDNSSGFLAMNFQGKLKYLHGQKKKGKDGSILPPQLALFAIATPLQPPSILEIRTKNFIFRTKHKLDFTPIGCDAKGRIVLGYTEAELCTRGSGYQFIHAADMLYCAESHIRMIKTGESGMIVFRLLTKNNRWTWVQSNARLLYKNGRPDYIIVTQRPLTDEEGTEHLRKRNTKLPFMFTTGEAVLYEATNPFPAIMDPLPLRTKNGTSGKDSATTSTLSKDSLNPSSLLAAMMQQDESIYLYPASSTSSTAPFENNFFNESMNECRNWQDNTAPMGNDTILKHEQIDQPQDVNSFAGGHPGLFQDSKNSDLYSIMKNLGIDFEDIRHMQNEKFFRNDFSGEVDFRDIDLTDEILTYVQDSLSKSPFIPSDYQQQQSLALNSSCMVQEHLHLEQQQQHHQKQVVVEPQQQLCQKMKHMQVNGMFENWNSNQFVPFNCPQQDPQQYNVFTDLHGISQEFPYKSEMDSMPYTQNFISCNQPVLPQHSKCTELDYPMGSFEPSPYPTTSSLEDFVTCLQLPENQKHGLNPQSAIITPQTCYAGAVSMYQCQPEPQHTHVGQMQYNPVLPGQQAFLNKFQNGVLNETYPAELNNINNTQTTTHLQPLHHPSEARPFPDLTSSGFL
Hepatocyte nuclear factor 3-beta (Homo sapiens), sequence (Q9Y261 whole entry, looked up): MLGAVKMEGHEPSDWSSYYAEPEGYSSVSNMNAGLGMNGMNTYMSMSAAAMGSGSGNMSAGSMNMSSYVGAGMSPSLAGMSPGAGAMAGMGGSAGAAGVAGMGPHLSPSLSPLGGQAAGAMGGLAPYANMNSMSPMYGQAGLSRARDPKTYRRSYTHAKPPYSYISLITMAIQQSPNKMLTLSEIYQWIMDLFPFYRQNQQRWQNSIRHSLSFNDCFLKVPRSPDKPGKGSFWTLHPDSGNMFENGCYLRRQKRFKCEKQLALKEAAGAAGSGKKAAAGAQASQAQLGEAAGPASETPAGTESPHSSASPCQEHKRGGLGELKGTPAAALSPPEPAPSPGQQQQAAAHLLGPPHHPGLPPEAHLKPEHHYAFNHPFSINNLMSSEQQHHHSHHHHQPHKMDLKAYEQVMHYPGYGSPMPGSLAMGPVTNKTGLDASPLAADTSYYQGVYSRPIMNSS

With `C=CC(=O)OCCOC(=O)C=C`, the compound was classed as inactive in [1], in [2], in experiment [5], in [7], in experiment [8] and in experiment [9]. The compound was called inactive in experiment [11], in experiment [13], in experiment [14], in experiment [16], in experiment [17] and in experiment [18]. Further, in experiment [19], the outcome was inactive. Moreover, the AC50 was 27.2 µM (active) in experiment [3]; 27.4 µM (active) in experiment [4]; 126 µM (active) in [6]; 27.3 µM (active) in experiment [10]; 27.4 µM (active) in [12]; 27.2 µM (active) in experiment [15].
As for `C=C1C2CCC(C2)C1(C)C` (stereo unspecified), the outcome in experiment [1], in experiment [2], in experiment [3], in experiment [4], in [5] and in experiment [6] was inactive. Also, the call in [7], in experiment [8], in [9], in [10], in experiment [11] and in experiment [12] was inactive. Besides, the call in experiment [13], in experiment [14], in experiment [15], in experiment [17] and in experiment [19] was inactive.
As for `O=C(Nc1ccccc1SSc1ccccc1NC(=O)c1ccccc1)c1ccccc1`, the outcome in experiment [1], in experiment [2], in experiment [3], in [4], in [7] and in experiment [8] was inactive. For the same compound, the result in experiment [9], in [11], in [12], in experiment [13], in [14] and in experiment [15] was inactive. Also, the result in experiment [16], in [17] and in experiment [18] was inactive. Besides, the concentration at half-maximal activity (AC50) in [5] is 2.79 µM (active); in experiment [6] it was 62.4 µM (active); in [19], 100 µM (active).
Regarding `C[Si](C)O[Si](C)(C)O[Si](C)(C)O[Si](C)C`, the outcome in [1], in experiment [2], in [3], in experiment [5], in [6] and in [20] was inactive. The compound was called inactive in experiment [7], in [8], in experiment [9], in experiment [10], in experiment [11] and in [12]. For the same compound, the call in experiment [13], in experiment [16], in [17], in [18] and in [19] was inactive. Besides, the AC50 in [14] was 46.2 µM (active).
For the compound `OCCN(CCO)c1ccccc1`, the result in experiment [1], in experiment [2], in experiment [3], in experiment [6], in experiment [20] and in [7] was inactive. Also, the outcome in experiment [8], in experiment [9], in [10], in experiment [11], in [12] and in experiment [13] was inactive. The result in experiment [14], in [15], in experiment [16], in experiment [17], in experiment [18] and in [19] was inactive. For the same compound, the AC50 in experiment [5] was 13.7 µM (active).
As for `CCCc1ccc(OC)cc1`, the call in [1], in experiment [2], in [3], in [5], in [6] and in experiment [20] was inactive. Besides, the compound was called inactive in experiment [8], in [9], in [10], in experiment [11], in [12] and in experiment [13]. Further, the compound was called inactive in experiment [14], in experiment [16], in experiment [18] and in [19].
Consider `O=S(=O)(O)CC(O)CCl` (stereo unspecified), for which the compound was called inactive in [1], in experiment [2], in experiment [3], in experiment [5], in [6] and in [20]. Besides, the call in [7], in [8], in [9], in [10], in [11] and in experiment [12] was inactive. For the same compound, the call in [13], in experiment [14], in [15], in experiment [16], in [17] and in experiment [18] was inactive. In experiment [19], the result was inactive.

One may read the AC50 as the midpoint of the concentration-response curve, whichever way the signal moves.
